Our source for the growth inhibition values is PubChem BioAssay (NCI).

Assay [1] is described as follows: NCI Yeast Anticancer Drug Screen. Data for the rad50 strain (AID 155).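 Also: 0% = growth of vehicle-only cultures of the same strain.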 The conditions noted are these: S. cerevisiae rad50 strain growth inhibition; at 50.0 µM; stronger effect = higher value. The method in brief: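 A DNA repair-deficient yeast mutant serves as the test organism; compound-induced growth inhibition is calculated against vehicle-treated cells.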
Assay [2] can be described thus: NCI Yeast Anticancer Drug Screen. Data for the mec2-1 strain (AID 157). The conditions noted are these: S. cerevisiae mec2-1 strain, at 50.0 µM, stronger effect = higher value. The method in brief: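 Cells of the genetically defined mec2-1 yeast strain are incubated with test compound. Inhibition of growth is calculated against vehicle-treated controls.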
Assay [3] in a line: NCI Yeast Anticancer Drug Screen. Data for the sgs1 mgt1 strain (AID 161).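 Also: 0% = growth of cultures given vehicle only.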 The conditions noted are these: S. cerevisiae sgs1 mgt1 strain, at 50.0 µM, stronger effect = higher value. A digest of the protocol: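 Mutant yeast exposed to compound; growth scored against vehicle-only wells.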
Assay [4] is described as follows: NCI Yeast Anticancer Drug Screen. Data for the cln2 rad14 strain (AID 165).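 Also: 0% = growth equal to vehicle treated cultures.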 The conditions noted are these: S. cerevisiae cln2 rad14 strain, at 50.0 µM, stronger effect = higher value. A digest of the protocol: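 The screen exposed genetically defined yeast (cln2 rad14) to test compounds and scored growth inhibition relative to vehicle-treated controls.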
Assay [5] can be described thus: NCI Yeast Anticancer Drug Screen. Data for the bub3 strain (AID 167). The conditions noted are these: S. cerevisiae bub3 mutant strain, at 50.0 µM, stronger effect = higher value. A digest of the protocol: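 Inhibition values come from growth of compound-treated mutant yeast normalised to vehicle-treated controls.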
The nature of assay [6]: NCI Yeast Anticancer Drug Screen. Data for the mlh1 rad18 strain (AID 175). The conditions noted are these: S. cerevisiae mlh1 rad18 strain growth inhibition; at 50.0 µM; stronger effect = higher value. The method in brief:
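Compound-treated yeast growth, normalised to vehicle controls. Strain bears defined DNA repair mutations.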

About 79,000 compounds went through this panel and 15% of them were active in at least one assay; those are over-represented in the sample as a whole. A number with no mark means an inactive call. The source made the active and inactive calls. Rule as the data show it: active = growth inhibition above about 70%; inactive = the rest.

On to `CN(C)c1ccc(/C=C/c2ccnc3ccc(Br)cc23)cc1`, for which the growth inhibition is 26.9% in assay [1]; 14.9% in assay [2]; 27.4% in assay [3]; 14.9% in assay [4]; 8.1% in assay [5]; 9.35% in assay [6].

For the compound `Cc1ccc(S(=O)(=O)N2CCCSCCN(S(=O)(=O)c3ccc(C)cc3)CCCSCC2)cc1`, the growth inhibition in assay [1] is -0.25%; in assay [2] it was -32.5%; in assay [3], -30.2%; in assay [4] it was -9.4%; in assay [5], -28.6%; in assay [6] it was -24.4%.

On to `O=S(=O)(NOCCCCONS(=O)(=O)c1ccccc1)c1ccccc1`, for which the growth inhibition in assay [1] is 27.6%; in assay [2] it was 17.6%; in assay [3] it was 11.2%; in assay [4] it was 92.1% (active); in assay [5] it was 26.3%; in assay [6], -6.15%.

Turning to `Cn1c(-c2ccccc2)nc(-c2ccccc2)[n+]1[O-]`, the growth inhibition in assay [1] is 8.75%; in assay [2] it was -0.55%; in assay [3], 1.85%; in assay [4] it was 9.8%; in assay [5], 0.6%; in assay [6] it was 28.6%.

Turning to `O=C(O)C1CCCCC1C(=O)Nc1nc2ccccc2[nH]1` (stereo not given), the growth inhibition in assay [1] was -18.6%; in assay [2], -17.1%; in assay [3], -12.7%; in assay [4], -16.7%; in assay [5] it was -57.9%; in assay [6], -10.6%.

For `Cc1ccc(S(=O)(=O)N/N=C/c2cc(I)cc(I)c2O)cc1`, the growth inhibition in assay [1] was 99.5% (active); in assay [2] it was 99.3% (active); in assay [3] it was 99.2% (active); in assay [4], 99.4% (active); in assay [5] it was 98.3% (active); in assay [6], 99.1% (active).

Regarding `Cc1nc(/N=C(\N)Nc2ccc(Cl)c(Cl)c2)[nH]c(=O)c1Cc1ccccc1`, the growth inhibition is 2.3% in assay [1]; 1.65% in assay [2]; -10.1% in assay [3]; -6.75% in assay [4]; -5.05% in assay [5]; 3.65% in assay [6].

Regarding `CC(S)c1ccccc1` (stereo not given), the growth inhibition in assay [1] was 6.4%; in assay [2], -0.55%; in assay [3], 13.2%; in assay [4], 11.9%; in assay [5], 25.7%; in assay [6], 14.4%.

Turning to `CCCCNC(=O)c1ccc([N+](=O)[O-])cc1`, the growth inhibition in assay [1] is 29.3%; in assay [2], 12%; in assay [3] it was 13.4%; in assay [4], 17.6%; in assay [5], -16.8%; in assay [6], -9.05%.

Consider `CC1=C2C(=CC(C)(CO)C2O)C(O)C(C)(O)C12CC2` (stereo not given), for which the growth inhibition is 21.1% in assay [1]; -5.15% in assay [2]; -17.1% in assay [3]; 1.95% in assay [4]; -13.9% in assay [5]; -29.8% in assay [6].

With `COc1cc2c(cc1OC)C(C(CO)CO)N(CC(O)CCl)CC2` (stereo not given), the growth inhibition in assay [1] is -25.6%; in assay [2], -16.1%; in assay [3], -26%; in assay [4] it was -6.65%; in assay [5], -13.9%; in assay [6], -30.8%.

On to `O=C(O)COc1ccc(C2CCCCC2)cc1`, for which the growth inhibition in assay [1] was 5.1%; in assay [2], 3.3%; in assay [3] it was -7.65%; in assay [4] it was 21.8%; in assay [5] it was -4.9%; in assay [6], -1.95%.

As for `CC(=O)Nc1cc2c(s1)CCC1CC(=O)NN=C21` (stereo not given), the growth inhibition was -12.4% in assay [1]; -25.6% in assay [2]; -31.8% in assay [3]; 1.9% in assay [4]; -9.35% in assay [5]; -11.5% in assay [6].

As to `CC(=O)Nc1c(C(=N)C#N)ncn1CCO`, the growth inhibition in assay [1] is 2.3%; in assay [2], 10.2%; in assay [3], 8.35%; in assay [4], 11.2%; in assay [5] it was -3.65%; in assay [6], 5.5%.

Turning to `CCO[C@H]1OC(=O)[C@@H]2C(c3ccc([N+](=O)[O-])cc3)=NO[C@H]12`, the growth inhibition in assay [1] is -12%; in assay [2], -32.5%; in assay [3], -12.9%; in assay [4], 2.7%; in assay [5], 4.85%; in assay [6] it was -29.8%.

As for `CCN(CC)CCN1C(=O)c2c(c(-c3ccccc3)c3ccccc3c2-c2ccccc2)C1=O`, the growth inhibition is 21.6% in assay [1]; 35.2% in assay [2]; 21.6% in assay [3]; 13.2% in assay [4]; 27.4% in assay [5]; 28% in assay [6].

For the compound `COc1c(Br)cc(Br)cc1Br`, the growth inhibition in assay [1] was -1.45%; in assay [2] it was -5.7%; in assay [3], 14.2%; in assay [4], -47.1%; in assay [5], -10.8%; in assay [6] it was 6.05%.

`CC(C)CC1=C(O)c2ccccc2C(=O)C1=O`: the growth inhibition in assay [1] was 11%; in assay [2], -9.7%; in assay [3] it was -1.45%; in assay [4], -1.6%; in assay [5], 10.4%; in assay [6], -2.4%.

For the compound `CCN(Cc1cccc(S(=O)(=O)O)c1)c1ccc(C(=C2C=CC(=[N+](CC)Cc3cccc(S(=O)(=O)O)c3)C=C2)c2ccc(O)cc2S(=O)(=O)O)cc1`, the growth inhibition is -115% in assay [1]; -127% in assay [2]; -71.2% in assay [3]; -110% in assay [4]; -136% in assay [5]; -137% in assay [6].

Regarding `CSCCC(NC(=O)c1c(Cl)ccc(Cl)c1Cl)C(=O)O` (stereo not given), the growth inhibition in assay [1] was -8.45%; in assay [2], -0.75%; in assay [3], 18.6%; in assay [4], -18.6%; in assay [5], 0.6%; in assay [6], -16.4%.
